# The list is not random: actives were taken first. Their share in the collection is about 2.2%.
# APP transl inh = APP translation inhibition; AID 1285; inhibition, % at 2 µM; 190,000 compounds, 0.82% hits; SH-SY5Y APP 5'UTR-luciferase reporter, luminescence;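 active = inhibition above a set limit, derived from the sample mean plus 3 SD, cut at about 45% in these data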
# Ba/F3 V617F tox = reduce viability of Ba/F3 cells dependent on JAK2V617F. Ba/F3 EpoR-JAK2V617F viability, ATP luminescence. inhibition, % at 5.6 µM. 220,000 compounds, 1.1% hits;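 active = inhibition above the campaign mean plus 3 SD over all tested compounds, cut at about 24% in these data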;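 also: cytokine-independent growth of Ba/F3 cells driven by EpoR plus mutant JAK2; 0% = DMSO-treated cells and 100% = JAK inhibitor I control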
# aSyn 5UTR inh = 5' untranslated region of α-synuclein, MLPCN primary screen. inhibition, % (tested at 7.5 µM). 300,000 compounds, 0.82% hits. alpha-synuclein 5'UTR reporter, inhibitor activity. AID 1813; in the data active = inhibition above about 60%;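 also: H4 neuroglioblastoma cells stably carrying SNCA 5'UTR luciferase fusion; 0% = DMSO wells and 100% = positive control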
# BaF3 tox = parental Ba/F3 viability inhibition as JAK2V617F counter-screen; 220,000 compounds, 1.1% hits; CellTiter-Glo ATP luminescence; AID 1486; inhibition, % at 5.6 µM;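 active = inhibition above a per-campaign cutoff, the mean inhibition of all tested compounds plus 3 SD, cut at about 27% in these data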;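 also: 0% = DMSO wells and 100% = JAK Inhibitor I control wells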
# IEC-6 tox-1 = kills IEC-6 intestinal cells in KLF5 counter-screen. IEC-6 cytotoxicity, luminescence viability. AID 1825. 290,000 compounds, 0.78% hits. inhibition, % at 5 µM;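 also: 0% = plate median of test compound wells and 100% = cytotoxic reference compound wells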
# KLF5 inhibitor = inhibitors of KLF5 expression | DLD-1 KLF5 promoter-luciferase reporter, luminescence | inhibition, % at 5 µM | 290,000 compounds, 0.23% hits;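 active = inhibition above a per-plate limit of that plate's mean compound inhibition plus 3 SD, cut at about 60% in these data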;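 also: 0% = DMSO wells and 100% = LY294002 at 200 µM; higher means less KLF5 promoter-driven luciferase light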
# KLF5 inh confirm = confirmation of KLF5 inhibitors; shares compounds with KLF5 inhibitor; DLD-1 KLF5 promoter firefly luciferase reporter, luminescence; inhibition, % at 4 µM; 610 compounds, 79% hits; AID 1834;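 active = inhibition above a set limit taken from the earlier primary screen, cut at about 63% in these data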;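 also: 0% = DMSO wells and 100% = LY294002 at 200 µM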
# IEC-6 tox-2 = rat IEC-6 cytotoxicity, KLF5 inhibitor counter-screen; AID 1905; shares compounds with KLF5 inhibitor; IEC-6 rat intestinal cells, viability luminescence; inhibition, % at 4 µM; 610 compounds, 56% hits; in the data active = inhibition above about 23%;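 also: cells exposed to compounds for 48 hours before viability read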
# IEC-6 cytotox cf = confirmation of cytotoxic compounds in rat IEC-6 intestinal epithelial cells; inhibition, % at 5 µM; shares compounds with IEC-6 tox-1; 1,900 compounds, 63% hits; IEC-6 rat intestinal epithelial viability, luminescence;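 also: 0% = vehicle and 100% = reference cytotoxic drug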
# Numbers without * were called inactive; u = inconclusive; x = no result given. Rule as the data show it, unless noted: active = inhibition above about 22%; inactive = the rest.
SMILES,APP transl inh,Ba/F3 V617F tox,aSyn 5UTR inh,BaF3 tox,IEC-6 tox-1,KLF5 inhibitor,KLF5 inh confirm,IEC-6 tox-2,IEC-6 cytotox cf
COc1cc(SC)ccc1C(=O)Nc1nc2ccccc2[nH]1,x,x,131.5*,x,77.1*,99.7*,97.5*,43.9*,58.7*
CCCN(CC(=O)Nc1ccccc1C)C(=O)c1cccc(S(=O)(=O)N2CCN(c3ccccc3)CC2)c1,x,x,1.9,x,x,x,x,x,x
O=C(NCCc1ccccc1)c1ccc2c(c1)OCCCO2,x,x,107.1*,x,2.2,100.0*,109.1*,15.3,x
CC1=NN(c2nc3ccccc3[nH]2)C(=O)C1Cc1ccccc1 (stereo not drawn),x,97.1*,25.8,80.6*,-15.8,62.7*,80.8*,12.4,x
COc1ccc(/C=N\NC(=O)c2c(C)nc3ccc(Br)cn23)cc1,89.2*,73.4*,u,72.0*,47.0*,64.7*,75.3*,52.5*,x
Oc1ccc(/C=C/c2ccc3ccccc3n2)cc1,-55.1,67.8*,89.7*,38.9*,25.7*,78.3*,50.6,15.4,x
O=C(Nc1cccc(-c2ccc(N3CCCCC3)nn2)c1)C(F)(F)F,x,x,96.2*,x,10.7,75.6*,50.9,13.7,x
CCOc1ccc(S(=O)(=O)N2CCCCC2)cc1NC(=O)C1CSC2(C)CCC(=O)N12 (stereo not drawn),x,x,-4.9,x,x,x,x,x,x
O=C(COc1ccc([N+](=O)[O-])cc1)NCc1cccnc1,-24.6,1.4,-19.8,10.4,-2.1,-63.3,x,x,x
COc1cccc(N2CCN(C(=O)c3ccc(CS(=O)c4ccccc4C)o3)CC2)c1 (stereo not drawn),x,x,108.0*,x,78.5*,67.9*,74.7*,63.8*,57.5*
O=C1CC(c2ccccc2Br)c2cc3c(cc2N1)CCC3 (stereo not drawn),-10.9,0.1,12.3,5.0,-0.9,-28.7,x,x,x
O=C(O)COCC(=O)NCc1csc2ccccc12,x,0.5,4.5,-1.1,-4.1,-21.5,x,x,x
COc1ccc(NC(=O)/C(Cl)=C(/Cl)S(=O)Cc2ccccc2)cn1 (stereo not drawn),x,99.2*,120.9*,102.3*,100.4*,96.3*,106.6*,73.0*,89.8*
Cc1cccc(C)c1OCCNC(=O)C(=O)NCc1ccco1,84.8*,76.8*,-2.5,80.5*,77.1*,65.3*,82.6*,61.3*,59.0*
O=C(N/N=C/c1c(O)ccc2ccccc12)c1cccnc1,x,x,92.9*,x,75.3*,82.2*,81.1*,19.7,18.7
CCOC(=O)COc1cccc2c(=O)n(CC(=O)NCc3ccccc3)ccc12,x,72.8*,u,68.5*,23.0*,81.0*,79.6*,30.4*,45.7*
O=C(NCCN1CCOCC1)C1CC(=O)N(c2ccc(Cl)cc2)C1 (stereo not drawn),x,x,-5.3,x,-6.7,-22.5,x,x,x
CN(C)c1ccsc1C(=O)NNS(=O)(=O)c1ccc(Cl)cc1,x,x,2.9,x,x,x,x,x,x
Cc1cccc(/C=N\NC(=O)c2sccc2-n2cccc2)c1,-3.1,5.5,-15.4,5.6,5.4,-55.9,x,x,x
COc1ccc(CC(=O)NCc2ccc(-n3cccc3)cc2)cc1OC,x,x,63.9*,x,75.6*,70.9*,71.6*,59.9*,58.0*
Cc1ccccc1NC(=O)c1cc(S(=O)(=O)N2CCOCC2)cn1C,x,x,-17.1,x,-5.6,-11.9,x,x,x
COc1ccccc1C(=O)Nc1nc2ccccc2[nH]1,x,x,100.2*,x,79.5*,101.1*,104.7*,58.4*,69.0*
CCCC(=O)NC(c1ccccc1Cl)c1ccc2cccnc2c1O (stereo not drawn),x,x,68.3*,x,97.8*,91.0*,91.3*,77.6*,76.2*
Cc1ccc(Cn2cc(-c3ccccc3)nn2)cc1,x,x,-123.6,x,-9.4,-93.9,x,x,x
COc1cc(C2=NOC(C(=O)NCc3ccc(F)cc3)C2)cc(OC)c1OC (stereo not drawn),94.6*,78.5*,77.1*,78.2*,85.9*,73.1*,84.7*,64.7*,55.1*
SMILES,APP transl inh,Ba/F3 V617F tox,aSyn 5UTR inh,BaF3 tox,IEC-6 tox-1,KLF5 inhibitor,KLF5 inh confirm,IEC-6 tox-2,IEC-6 cytotox cf
CN1/C(=C/C=N/n2cnnc2)C(C)(C)c2ccccc21,5.4,0.4,11.0,3.5,9.1,-16.1,x,x,x
O=C(CN1C(=O)c2ccccc2S1(=O)=O)c1ccc2c(c1)OCCCO2,x,-3.9,114.4*,-4.5,-5.0,101.1*,108.5*,2.4,x
CCCC(=O)NC(c1ccc(N(C)C)cc1)c1ccc2cccnc2c1O (stereo not drawn),x,x,61.5,x,63.1*,81.6*,88.5*,75.8*,81.0*
CN(C)CCCNC(=O)c1ccccn1,-3.0,-3.8,11.0,0.9,2.0,7.3,x,x,x
CN(C)c1ccc(C(=O)c2ccc(N(C)C)c3ccccc23)cc1,95.4*,93.7*,89.0*,93.6*,96.9*,80.2*,91.5*,84.9*,83.8*
COc1ccc(OC)c(-c2csc(NC(=O)C3=COCCO3)n2)c1,x,x,-10.3,x,x,x,x,x,x
Cc1ccccc1-c1cc2c(nn1)-c1ccccc1C2=O,-16.7,91.2*,-13.2,87.9*,102.2*,102.1*,-79.8,12.8,41.1*
Cc1occc1C(=O)N/N=C/c1ccc(OCc2ccccc2)cc1,x,-0.2,-137.7,-0.5,-10.2,-107.3,x,x,x
Nn1c(-c2ccc(F)cc2)nc2ccccc2c1=O,x,x,6.2,x,8.2,-13.5,x,x,x
COc1cccc(N2CCN(C(=O)c3ccc(CS(=O)c4ccccc4Cl)o3)CC2)c1 (stereo not drawn),x,x,110.4*,x,89.9*,74.5*,84.2*,62.4*,60.0*
CN(CC(=O)Nc1c(Cl)cccc1Cl)C(=O)Cc1ccc2c(c1)CCC2,x,x,17.7,x,x,x,x,x,x
O=C(O)c1ccc(N/N=C/c2c[nH]c3ccccc23)cc1,x,x,78.6*,x,-4.3,77.0*,69.9*,7.3,x
CCc1nnc(N/N=C/c2cc(Br)c(O)cc2O)n1N,x,x,24.7,x,-8.0,-27.3,x,x,x
COc1ccc(C2=NOC(C(=O)NCc3ccc(F)cc3)C2)cc1OC (stereo not drawn),96.2*,79.2*,81.5*,81.5*,88.0*,85.0*,78.9*,63.1*,58.0*
CN1CCN(c2ncnc3c2[nH]c2ccc(F)cc23)CC1,-3.9,0.5,-6.9,7.5,3.5,-20.4,x,x,x
O=[N+]([O-])c1ccc(-c2ccc(/C=N/Nc3nc(N4CCCCC4)nc(N4CCCCC4)n3)o2)cc1,3.0,-3.1,36.2,7.2,-1.2,-43.0,x,x,x
Cc1cccc(N2CCN(C(=O)c3ccc(CS(=O)(=O)c4ccccc4C)o3)CC2C)c1 (stereo not drawn),95.9*,74.6*,96.9*,76.9*,76.5*,89.5*,75.0*,53.2*,47.8*
O=C(N/N=C/c1cc(O)ccc1Br)c1cccnc1,x,x,33.5,x,66.0*,80.2*,90.0*,16.8,18.4

# Screening data from PubChem BioAssay.
